For 1 compound, inhibition results are on record in PubChem BioAssay AID651621 (National Center for Advancing Translational Sciences (NCATS), 2012).

The structures appear in SMILES notation. Activity calls are given as the source filed them.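 The calls were made as follows: active = inhibition of 60% or more at 11 µM; inconclusive = inhibition from 30% up to under 60% at 11 µM; inactive = inhibition below 30% at 11 µM.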

Chain of Ubiquitin carboxyl-terminal hydrolase 1 (Homo sapiens) + WD repeat-containing protein 48 (Homo sapiens) (O94782 whole entry, looked up): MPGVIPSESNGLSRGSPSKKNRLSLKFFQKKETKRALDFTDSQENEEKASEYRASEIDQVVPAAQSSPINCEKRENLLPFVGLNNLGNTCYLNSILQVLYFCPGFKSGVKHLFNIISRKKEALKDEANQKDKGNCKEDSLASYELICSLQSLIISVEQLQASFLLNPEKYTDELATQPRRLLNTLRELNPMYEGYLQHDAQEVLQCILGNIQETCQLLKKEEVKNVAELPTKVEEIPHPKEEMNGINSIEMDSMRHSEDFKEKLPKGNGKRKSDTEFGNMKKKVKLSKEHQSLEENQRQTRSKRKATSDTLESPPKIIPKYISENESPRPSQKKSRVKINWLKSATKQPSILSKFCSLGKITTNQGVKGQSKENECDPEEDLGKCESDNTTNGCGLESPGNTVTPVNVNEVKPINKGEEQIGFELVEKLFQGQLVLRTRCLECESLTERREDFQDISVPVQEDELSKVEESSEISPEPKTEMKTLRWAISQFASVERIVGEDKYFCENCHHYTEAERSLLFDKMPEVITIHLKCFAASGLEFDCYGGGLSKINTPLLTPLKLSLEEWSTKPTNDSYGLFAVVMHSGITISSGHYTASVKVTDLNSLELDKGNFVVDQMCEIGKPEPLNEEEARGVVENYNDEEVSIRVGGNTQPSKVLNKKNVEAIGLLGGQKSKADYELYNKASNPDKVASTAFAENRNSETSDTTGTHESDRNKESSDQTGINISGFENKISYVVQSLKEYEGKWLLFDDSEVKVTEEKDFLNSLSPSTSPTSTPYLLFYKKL
Chain of Ubiquitin carboxyl-terminal hydrolase 1 (Homo sapiens) + WD repeat-containing protein 48 (Homo sapiens) (Q8TAF3 whole entry, looked up): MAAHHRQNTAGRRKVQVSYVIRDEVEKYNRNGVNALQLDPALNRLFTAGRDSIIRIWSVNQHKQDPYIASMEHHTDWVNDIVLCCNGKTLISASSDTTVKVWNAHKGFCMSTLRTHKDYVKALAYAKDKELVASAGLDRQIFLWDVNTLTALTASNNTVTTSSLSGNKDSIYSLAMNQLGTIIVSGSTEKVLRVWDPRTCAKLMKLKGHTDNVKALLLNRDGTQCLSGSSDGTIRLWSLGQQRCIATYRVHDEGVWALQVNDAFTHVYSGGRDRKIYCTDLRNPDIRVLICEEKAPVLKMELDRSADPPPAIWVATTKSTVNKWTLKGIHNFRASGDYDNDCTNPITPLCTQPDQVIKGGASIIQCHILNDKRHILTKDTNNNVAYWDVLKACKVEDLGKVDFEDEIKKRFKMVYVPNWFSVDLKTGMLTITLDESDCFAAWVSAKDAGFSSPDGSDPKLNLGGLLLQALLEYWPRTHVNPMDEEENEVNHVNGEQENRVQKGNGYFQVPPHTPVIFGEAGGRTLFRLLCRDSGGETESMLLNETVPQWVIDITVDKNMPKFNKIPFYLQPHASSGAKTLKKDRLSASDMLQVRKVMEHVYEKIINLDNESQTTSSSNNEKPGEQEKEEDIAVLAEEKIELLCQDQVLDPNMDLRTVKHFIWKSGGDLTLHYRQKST

The assay has as its target Ubiquitin carboxyl-terminal hydrolase 1 (Homo sapiens) + WD repeat-containing protein 48 (Homo sapiens) (UniProt O94782+Q8TAF3). The experiment in a line: Inhibitors of USP1/UAF1: SAR in USP1/UAF1 diubiquitin SDS-PAGE gel assay. As to conditions: purified USP1/UAF1, K63 diubiquitin cleavage, at 11 µM, stronger effect = higher value. The text has this: Deubiquitinating enzymes (DUBs) are a class of enzymes that can cleave isopeptide bond formed between the C-terminal carboxylate of ubiquitin and a lysine side-chain amino group on the target protein. Among them, ubiquitin specific proteases (USPs) constitute the largest DUB family. Human USPs are emerging as promising targets for pharmacological intervention because of their connection to a number of human diseases, including prostate, colon and breast cancer (1, 2), pediatric acute lymphoblastic leukemia (3), and familial cylindromatosis (4). The advantage of inhibiting USPs lies in the potential specificity of therapeutic intervention that can lead to better efficacy and reduce nonspecific side effects. In a collaboration between the University of Delaware and the NIH Chemical Genomics Center, a high-throughput screen assay was developed to screen for USP1/UAF1 inhibitors (5). This assay is a orthogonal assay that tested for activity in a USP1/UAF1 diubiquitin SDS-PAGE gel assay. NIH Chemical Genomics Center [NCGC] […]
The inhibition assay contains 100 nM for USP1/UAF1, 2 microM K63 linked diubiquitin, and inhibitors at varied concentrations (0.08 microM - 114 microM). […] The intensity of the individual diubiquitin and monoubiquitin band was quantified using Quantity One 4.3.1 (Biorad, Hercules, CA). The percentage of the conversion was determined and used to calculate the reaction rate. […]
Usually inhibition stands for the share of the control response that was lost under treatment. In the case of `Cc1cnc(-c2ccccc2C(C)C)nc1NCc1ccc(-n2ccnn2)cc1`, the inhibition is 98.5% (active).
